From PubChem
GLP1R ag: qHTS of GLP-1 Receptor Agonists | Glucagon-like peptide 1 receptor (Homo sapiens), P43220 | HEK293 GLP-1R CRE-luciferase, luminescence, 4-6 h; cells express a hypersensitive GLP-1R form | Potency, µM (top dose mostly 45.6 µM), usual class: activators | hit rate 0.007% among 380,000 | AID 624172, 2012
Target sequence (P43220 whole entry, looked up): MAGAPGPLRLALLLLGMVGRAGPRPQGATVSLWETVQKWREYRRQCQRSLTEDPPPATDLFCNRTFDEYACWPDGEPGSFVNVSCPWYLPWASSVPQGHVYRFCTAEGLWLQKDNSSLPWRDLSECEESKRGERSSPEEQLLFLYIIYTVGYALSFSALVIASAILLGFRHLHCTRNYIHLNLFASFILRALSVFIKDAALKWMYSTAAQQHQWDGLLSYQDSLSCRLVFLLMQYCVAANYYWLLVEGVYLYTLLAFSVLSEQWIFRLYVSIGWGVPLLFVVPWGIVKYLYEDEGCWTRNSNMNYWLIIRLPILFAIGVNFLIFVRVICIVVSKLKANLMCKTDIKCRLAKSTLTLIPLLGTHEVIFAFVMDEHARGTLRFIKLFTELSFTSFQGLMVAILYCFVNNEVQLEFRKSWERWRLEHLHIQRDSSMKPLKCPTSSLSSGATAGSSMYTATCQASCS
BRCA1 expr up: qHTS Assay to Identify Small Molecule Activators of BRCA1 Expression | MCF7-BRCA1-FFLuc reporter, luminescence, 48 h; response scale: scaled: vehicle 0%, 10 µM genistein 100% | Potency, µM (series often up to 46.1 µM), most hits filed as activators | hit rate 1.1% among 380,000 | AID 624202, 2012; further: nearly all actives have a fitted effect of over 80% in size
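MCF7-BRCA1-FFLuc, 2000 cells/well; 2 h attach, 37 °C/5% CO2; compound 48 h; luciferase substrate 15 min; luminescence end-point. Norm. to genistein 10 microM max activation and DMSO; concentration-response curves fitted.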
HEK293 tox: qHTS of GLP-1 Receptor Inverse Agonists: Cytotox Screen; HEK293 cAMP-luciferase reporter cells, luminescence, 24 h; Potency, µM (titrated, usually from 38.3 µM), usual class: inhibitors; hit rate 0.13% among 410,000; AID 624418, 2012;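 further: loss of luciferase light is scored as toxicity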
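Here, cytotoxicity is scored as loss of luminescence. The MLSMR collection was tested on cells seeded in medium containing 10% Nu serum, with a 24 hr compound exposure preceded by 12 hours of culture.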
GLP1R inv ag: qHTS of GLP-1 Receptor Inverse Agonists (Inhibition Mode); Glucagon-like peptide 1 receptor (Homo sapiens), P43220; hit rate 1.6% among 410,000; Potency, µM (doses to about 38.3 µM), most hits filed as inhibitors; AID 624417, 2012; HEK293 GLP-1R CRE-luciferase, luminescence, 24 h; GLP-1R form is constitutively active; further: nearly all actives have a fitted effect of over 55% in size
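Seeding at 200 cells/uL, 12 h culture, 24 hr compound treatment, then luciferase reagent and a luminescence read; cells are HEK293 stably expressing a constitutively active GLP-1R plus cAMP-responsive luciferase.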
Each line names hits and unclear results; the compound was inactive in the other large screens. Only some compounds are listed: those with a hit (about 2.6% of all), similar ones and a draw of the others. The call rests on the fitted dose curve; in most records, active means well fitted curve in the direction sought with a large enough effect; inconclusive means small, poorly fitted or top-dose-only effect, or another doubt; inactive means no such curve, though single readings can be large; an effect the other way counts as inactive or inconclusive.

CC(CNC(=O)Cn1ccc2cc(S(=O)(=O)N3CCCCCC3)ccc21)c1ccccc1 (stereo not drawn)	GLP1R inv ag 11.2µM (no result: GLP1R ag, BRCA1 expr up)
COC(=O)c1c(C)c2c(C)cc3ccccn3c-2c1C(=O)OC	none
C/C(=N\OCC(=O)Nc1ccccc1C(=O)O)c1cccs1	BRCA1 expr up 11.2µM
CN(C)S(=O)(=O)c1ccc(C(=O)NCCOc2ccc(F)cc2)cc1	BRCA1 expr up 11.2µM
O=C(NCc1ccccc1)C1c2ccccc2OCC(=O)N1Cc1cccnc1 (stereo not drawn)	none
CCOc1ccccc1CNC(=O)Cn1c(=O)c2cccn2c2ccc(F)cc21	none (no result: GLP1R ag, BRCA1 expr up)
Cc1cccc(NS(=O)(=O)c2ccc3[nH]c(=O)ccc3c2)c1C	none (no result: GLP1R ag, BRCA1 expr up)
CCOc1nc(Nc2ccc(OC)c(Cl)c2)nc(N2CCN(c3ccc(OC)cc3)CC2)n1	GLP1R inv ag 4.47µM
COc1ccc(/[N+]([O-])=C/c2ccoc2)cc1	BRCA1 expr up 11.2µM
CN(C)/C(=C\C(=O)c1ccccc1)C(=O)c1ccccc1	none
COc1cccc(C(=O)NCCSc2ccc(C)cc2)c1	none
Cc1ccc(-c2nc3c(cnn3-c3ccccc3)c(=O)n2-c2cccc(Cl)c2)cc1	GLP1R inv ag 4.5µM (no result: GLP1R ag, BRCA1 expr up)
CC(C)C(=O)Nc1nnc(COc2ccc(Cl)cc2)s1	none
Cc1cc(C)cc(OCC(=O)N(Cc2cccs2)c2ccc(Cl)cc2)c1	GLP1R inv ag 10µM (no result: GLP1R ag)
S=Cc1ccc(/C=C/c2ccnc3ccccc23)cc1	none (no result: GLP1R ag, HEK293 tox, GLP1R inv ag)
Cc1cccc(OCC(=O)Nc2ccc(O)c(-c3nc4ccccc4o3)c2)c1	none (no result: GLP1R ag, HEK293 tox, GLP1R inv ag)
CCOC(=O)C1=CCN(S(=O)(=O)c2ccc(C)cc2)C1c1cccc(Cl)c1 (stereo not drawn)	GLP1R inv ag inconclusive
Cc1ccc(NC(=O)c2cc3c([nH]c2=O)CC(c2ccccc2)CC3=O)cc1 (stereo not drawn)	none (no result: GLP1R ag, HEK293 tox, GLP1R inv ag)
CC(=O)c1ccc(-c2ccc(C(=O)N(C)Cc3nc4ccccc4c(=O)[nH]3)o2)cc1	none
O=C(CCCOc1ccccc1)Nc1nc2ccccc2[nH]1	BRCA1 expr up 6.31µM
COc1ccc(OCC(O)CNC(C)c2ccccc2)cc1 (stereo not drawn)	none
O=[N+]([O-])c1ccc(N/N=C/c2cccs2)nc1	BRCA1 expr up 4µM
O=C(CSc1nc(-c2ccccc2)ns1)N1CCOCC1	BRCA1 expr up 4µM
COc1ccc2c(=O)c(-c3ccc(OC)c(OC)c3)coc2c1	BRCA1 expr up 11.2µM
COc1c(OC(C)=O)ccc(/C=C/c2ccc3cccc(OCc4ccccc4)c3n2)c1[N+](=O)[O-]	HEK293 tox inconclusive, GLP1R inv ag 5µM
CC(C)COc1ccc(C(=O)Nc2ccc(SC(F)F)cc2)cc1	BRCA1 expr up 8.9µM
O=C(NCC(c1cccnc1)N1CCN(c2ccccc2F)CC1)c1ccc(F)cc1 (stereo not drawn)	none (no result: GLP1R ag, BRCA1 expr up)
CC1CCN(Cc2c(O)ccc3c(=O)c(-c4cccc(Cl)c4)c(C(F)(F)F)oc23)CC1	none (no result: GLP1R ag, BRCA1 expr up)
COc1ccccc1NC(=O)Nc1nc(CC(=O)N2CCN(c3ccccc3F)CC2)cs1	GLP1R inv ag 10µM
CC(C)(C)OC(=O)N1CCC[C@H]1C(=O)N/N=C/c1ccc2nccnc2c1	none
CCOC(=O)N1CCN(C(=O)CSc2cc(C)nc3c(-c4ccccc4OC)c(C)nn23)CC1	HEK293 tox inconclusive, GLP1R inv ag 12.6µM
O=C(CSc1nc2ccccc2[nH]1)Nc1nc(-c2cccc(Br)c2)cs1	none
Cc1c(CCC(=O)NCc2ccc(F)cc2)c(=O)oc2cc(O)ccc12	none (no result: GLP1R ag, BRCA1 expr up)
CCc1ccc2oc(C(=O)NCC(c3ccc(Cl)cc3)N3CCOCC3)c(C)c2c1 (stereo not drawn)	none (no result: GLP1R ag, BRCA1 expr up)
COc1ccc(CNC(=O)CSc2ccsc2[N+](=O)[O-])cc1	BRCA1 expr up 10µM
Cc1ccc(CNC(=O)CSc2ccsc2[N+](=O)[O-])cc1	BRCA1 expr up inconclusive
COc1ccc(N2CCN(C(=O)c3oc4ccccc4c3NC(=O)Cc3ccc(OC)c(OC)c3)CC2)cc1	none
CN(C)CC[C@@](O)(c1ccccc1)c1ccccc1Cl	none (no result: BRCA1 expr up, HEK293 tox, GLP1R inv ag)
CC(=O)NC(CCC(N)=O)C(=O)O (stereo not drawn)	none (no result: BRCA1 expr up, HEK293 tox, GLP1R inv ag)
COc1cccc(C(=O)NCCSc2ccc(F)cc2)c1	BRCA1 expr up 11µM
CCN1C(=O)/C(=C/N2CCc3ccccc32)SC1=S	BRCA1 expr up 3.16µM
COc1ccc(C2CC(=O)Nc3c2c(=O)[nH]c2nc4ccccc4n32)cc1 (stereo not drawn)	none
Clc1ccc(SCc2cn3ccccc3n2)cc1	BRCA1 expr up 5.6µM
COc1ccc2c(C)cc(=O)oc2c1	none
NC(=O)CSc1ncc(-c2ccc([N+](=O)[O-])cc2)[nH]1	none
Cc1cc(NC(=O)CSc2nc3c(sc4ccccc43)c(=O)n2CCCN2CCOCC2)n[nH]1	HEK293 tox 5µM
COc1ccc(N(Cc2cccs2)C(=O)COc2cc(C)c(Cl)c(C)c2)cc1	GLP1R inv ag 8.9µM (no result: GLP1R ag, BRCA1 expr up)
CCOc1ccc(CNC(=O)c2cnc3sc(N4CCCCCC4)nn3c2=O)cc1OC	none (no result: GLP1R ag, BRCA1 expr up)
Cc1cc(C)n(Cc2ccccc2)c(=O)c1S(=O)(=O)c1ccccc1	none
CN(C)CCNc1oc(-c2ccccc2Cl)nc1S(=O)(=O)c1ccccc1	GLP1R inv ag 3.16µM
Cc1cccc(C)c1OC(=O)CCN1C(=O)C2C3C=CC(C4CC34)C2C1=O (stereo not drawn)	GLP1R inv ag 7.08µM
FC(F)Sc1ccc(NC(=S)NC(c2ccccc2)c2ccccc2)cc1	HEK293 tox inconclusive, GLP1R inv ag 3.98µM
Cc1nc2cc(-c3ccc(Cl)cc3)nn2c(NCCN(C)C)c1C	GLP1R inv ag inconclusive
CC(=O)N[C@@H](C=O)[C@@H](O)[C@H](O)[C@H](O)CO	none (no result: BRCA1 expr up, HEK293 tox, GLP1R inv ag)
COC(=O)c1ccc(NC(=S)NC2CC(C)(C)NC(C)(C)C2)cc1	GLP1R inv ag 8.91µM
CCN(c1ccccc1)S(=O)(=O)c1ccc(C(=O)Nc2c(C)n(C)n(-c3ccccc3)c2=O)cc1	none
O=C(CC1C(=O)N(c2ccccc2)C(=S)N1c1ccccc1)c1ccccc1 (stereo not drawn)	GLP1R inv ag inconclusive
C/C(=C\[C@@H](NP(=O)(c1ccccc1)c1ccccc1)c1ccccc1)CO[Si](c1ccccc1)(c1ccccc1)C(C)(C)C	GLP1R inv ag 7.9µM
CCOC(=O)c1cc(C(=O)Nc2ccc(C)c(F)c2)nn1C	BRCA1 expr up 10µM
O=C(CN1N=C(c2ccc(Cl)cc2)CCC1=O)NCc1ccc(F)cc1	none (no result: GLP1R ag, BRCA1 expr up)
CCOc1ccccc1OCCCC(=O)Nc1ccc(Cl)c(S(=O)(=O)N2CCOCC2)c1	none
CC1=C(c2ccc(C)cc2)S(=O)(=O)NC1=NCCCN1CCN(c2ccc(F)cc2)CC1	GLP1R inv ag 11µM (no result: GLP1R ag, BRCA1 expr up)
